Source: PubChem BioAssay (NCI)
About 79,000 compounds went through this panel and 15% of them were active in at least one assay; those are over-represented in the sample as a whole. A number with no mark means an inactive call. The source made the active and inactive calls. Rule as the data show it: active = growth inhibition above about 70%; inactive = the rest.

How the values were obtained:
[1] = NCI Yeast Anticancer Drug Screen. Data for the rad50 strain (AID 155);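 also: 0% = growth of vehicle-only cultures of the same strain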; details: S. cerevisiae rad50 strain growth inhibition; at 50.0 µM; stronger effect = higher value
How it was run: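 DNA repair mutant yeast, compound exposure, growth read-out; inhibition is taken relative to vehicle.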

[2] = NCI Yeast Anticancer Drug Screen. Data for the mec2-1 strain (AID 157); details: S. cerevisiae mec2-1 strain, at 50.0 µM, stronger effect = higher value
How it was run: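 Mutant yeast (mec2-1) grown with compound; growth inhibition relative to vehicle control reported.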

[3] = NCI Yeast Anticancer Drug Screen. Data for the sgs1 mgt1 strain (AID 161);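 also: 0% = growth of cultures given vehicle only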; details: S. cerevisiae sgs1 mgt1 strain, at 50.0 µM, stronger effect = higher value
How it was run: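 Growth of a repair-deficient yeast mutant was monitored after compound treatment and expressed as inhibition relative to vehicle-treated cultures.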

[4] = NCI Yeast Anticancer Drug Screen. Data for the cln2 rad14 strain (AID 165);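 also: 0% = growth equal to vehicle treated cultures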; details: S. cerevisiae cln2 rad14 strain, at 50.0 µM, stronger effect = higher value
How it was run: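 Readout is yeast growth inhibition versus vehicle-treated controls, using a strain with cln2 and rad14 alterations exposed to compound.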

[5] = NCI Yeast Anticancer Drug Screen. Data for the bub3 strain (AID 167); details: S. cerevisiae bub3 mutant strain, at 50.0 µM, stronger effect = higher value
How it was run: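 In this screen, a yeast mutant lacking normal mitotic checkpoint function is challenged with compound. Relative growth versus vehicle gives the inhibition value.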

[6] = NCI Yeast Anticancer Drug Screen. Data for the mlh1 rad18 strain (AID 175); details: S. cerevisiae mlh1 rad18 strain growth inhibition; at 50.0 µM; stronger effect = higher value
How it was run: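 Genetically defined yeast (DNA repair-deficient) exposed to compounds; growth inhibition determined relative to vehicle.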

SMILES | growth inhibition [1] | growth inhibition [2] | growth inhibition [3] | growth inhibition [4] | growth inhibition [5] | growth inhibition [6]
CCC[C@@H]1C[C@@H](OC(=S)SC)C[C@H]2CCC(=O)N12 | -3.1% | -9.6% | -7.85% | -4.9% | 44.9% | -16.6%
Cc1cc(O)cc(O)c1C(=O)O[C@]1(C)C(=O)C=C2C=C(/C=C/C(=O)O)OC=C2C1=O | -2.6% | -16.9% | -9.95% | 9.6% | -13.5% | -3.9%
c1ccc(N=c2snc3scc(-c4ccccc4)n23)cc1 | 28.4% | 6.95% | 13.8% | 17.6% | 33.5% | 16.6%
O=C(Nc1ccc(Cl)cc1[N+](=O)[O-])Oc1ccc(C(=O)OCc2ccccc2)cc1 | 76.3% (active) | 75.1% (active) | 71.5% (active) | 48.5% | 84.2% (active) | 78.1% (active)
COc1ccc2c(c1OC)C1CCCCC1SCC2=O (stereo unspecified) | 14.4% | 6.85% | 0.7% | 5.75% | 12.5% | -16.4%
FC(F)(F)c1cccc(NC(=S)Nc2ccccc2S)c1 | 24% | 20.2% | 27.4% | 25.6% | 9.95% | 17%
O=C(Cc1ccccc1)N(Cc1ccccc1)Cc1ccccc1 | 96.8% (active) | 98.7% (active) | 98.8% (active) | 91.9% (active) | 92.4% (active) | 97.9% (active)
COc1ccc(-c2cc(=O)c3c(O)cc(O)cc3o2)c(OC)c1OC | -22.2% | -17.7% | -21.1% | 6.95% | -26.6% | 4.05%
CCCC(=O)c1cc(-c2cc(C(=O)CCC)nc(N)n2)nc(N)n1 | 3.65% | -3.4% | 3.1% | -15.9% | -7.1% | -0.4%
CCNC(=O)c1ccc(Cl)cc1 | 19.9% | -2.25% | 8.55% | 0.65% | -6.15% | 0.45%
CC1(C)N=C(N)N=C(N)N1c1ccc(NC(=O)Nc2ccccc2)cc1 | 16.6% | -13.2% | 16.1% | -43.2% | -2.35% | 10.3%
COc1ccc(C2SC(N)=Nc3c2c(C)nn3C(=O)c2ccc(Cl)cc2)cc1 (stereo unspecified) | 3.7% | -14.8% | 22.6% | -18.1% | -11.3% | 7.8%
CCN(CC)CCN(C(=Nc1ccccc1)N1CCOCC1)c1ccccc1 | -19.8% | -40.5% | 3.6% | -3.8% | 4.8% | -11.9%
Cc1c(C(C)C(=O)O)c2ccccc2n1C (stereo unspecified) | 39% | 12.9% | 31.9% | 33.1% | 56.8% | 45.1%
O=C(Nc1ccccc1-c1n[nH]c(=S)[nH]c1=O)C(F)(F)F | -2.45% | 2.05% | -10.3% | -7.35% | -65.8% | 30.8%
S=C(NCCNC(=S)SCc1c(Cl)c(Cl)c(Cl)c(Cl)c1Cl)SCc1c(Cl)c(Cl)c(Cl)c(Cl)c1Cl | 48.1% | 14.3% | 24.6% | -8.85% | -0.7% | 59.8%
CC(=S)NC(O)C(=O)c1ccccc1 (stereo unspecified) | 9.85% | 12.8% | 45% | 8.6% | 45.2% | 6.45%
N/N=C1\C(=O)N(C2CCCCC2)C(=O)C1C(=O)NC1CCCCC1 (stereo unspecified) | -10.9% | -1.2% | -15% | -10.8% | -20.4% | -32.2%
O=C(CN(C(=O)OC12CC3CC(CC(C3)C1)C2)C(=O)OC12CC3CC(CC(C3)C1)C2)Oc1ccc([N+](=O)[O-])cc1 | 7.75% | 7.15% | 7.35% | 31.8% | 13.6% | -0.85%
O=[N+]([O-])c1ccc(C2SCc3nc4ccccc4n32)cc1 (stereo unspecified) | 3.4% | -14.2% | 49.1% | 15.2% | 23.1% | -2.65%
C=C(C)/C=C/S(=O)c1ccccc1 (stereo unspecified) | -3.3% | -2.85% | 10.3% | -5.35% | -16.4% | -5.15%

SMILES | growth inhibition [1] | growth inhibition [2] | growth inhibition [3] | growth inhibition [4] | growth inhibition [5] | growth inhibition [6]
O=C(O)C1c2ccccc2C(C(=O)O)c2ccccc21 (stereo unspecified) | -6.4% | -2.25% | -4% | 19.9% | 13% | 31.8%
CN(C)C(=O)C(NCCO)c1ccccc1 (stereo unspecified) | -12.6% | -20.4% | -11.2% | -27.8% | 14% | 0.3%
CC1CC(C2=CC=CCS2)=Nc2ccccc2S1 (stereo unspecified) | -8.25% | -16.2% | 33.5% | 19.9% | 5.3% | 18.8%
O=C(O)C(CO)Nc1ccccc1 (stereo unspecified) | 18.9% | 10.4% | 22.1% | 12.9% | -0.65% | 21.7%
CCCNCC(O)CNc1ccc(Cl)cc1 (stereo unspecified) | 3.1% | -7.15% | 2.05% | -9.4% | -4.3% | 5.65%
CS(=O)(=O)OC1C(OC(=O)c2ccccc2)COC(OCc2ccccc2)C1OS(C)(=O)=O (stereo unspecified) | -5.4% | 13.2% | -11.9% | -13.3% | 5.35% | 5.7%
N#Cc1cnn(-c2ccccc2)c1N | 25.5% | -7.4% | -0.3% | -0.85% | -4.3% | -1.45%
CSc1ccc(OC(=O)Nc2cc(Cl)ccc2C)cc1 | 4.35% | 14.8% | 25.9% | -0.6% | 38% | 5.75%
O=C(O)CSc1n[nH]c(-c2ccco2)n1 | -4.05% | 4.25% | 3% | 14.1% | 11.1% | 7.7%
CC(C)C(=O)OCc1ccc(Cl)cc1 | 29.8% | 38.3% | 21.8% | 12.1% | 26.8% | 17.4%
O=[N+]([O-])c1ccc(N=Cc2ccc(O)cc2)cc1 | -17.9% | -19.2% | -30.2% | -27.3% | -4.35% | -67.2%
CN1CCN(P(=O)(c2ccccc2)N2CCN(C)CC2)CC1 | 32.3% | 7.85% | 29.6% | 20.1% | -1.1% | 30.7%
OC(c1ccccc1)C1CC2C=CC1C2 (stereo unspecified) | 10.4% | 3.9% | 3.75% | 3.05% | -2.05% | 2.6%
CC(=O)NC(C(=O)Nc1ccccc1)=C(C)C | -7.45% | -7.9% | -11.8% | -11.5% | 5.25% | 0.8%
N/N=C(\N)SCc1ccc(N=C=S)cc1 | -4.8% | 6.85% | 17.4% | 18.9% | 16.5% | 15.5%
N=C(N)SCc1cccc(-c2nc3ccccc3c(=O)o2)c1 | 22.2% | 17.4% | 7.9% | 5.95% | 20.8% | 16.9%
Brc1ccc(-c2ccc(Br)cc2)cc1 | -4.45% | -4.35% | 6.25% | -44% | -19.1% | -5.25%
O=C(C/C(=N\NC(=O)C[n+]1ccccc1)C(=O)Nc1nc2ccc([N+](=O)[O-])cc2s1)CC(c1ccccc1)c1c(O)c2ccccc2oc1=O (stereo unspecified) | 3.65% | -15% | -17.2% | 1.6% | 7.3% | -4.85%
Cc1ccc(S(=O)(=O)N2CCN(S(=O)(=O)c3ccc(C)cc3)COC2)cc1 | -1.1% | -0.4% | -5.15% | -3.85% | -1.6% | -9.85%
COc1ccc(C2OC23CC(C)(C)c2ccccc2C3=O)cc1 (stereo unspecified) | -3.8% | 1.65% | -0.05% | -11% | 16.3% | -1.1%
